Only some compounds are listed: those with a hit (about 8% of all), similar ones and a draw of the others.
HT1080NT lethal: kills 2HG-producing HT-1080-NT fibrosarcoma cells | HT-1080-NT fibrosarcoma viability, CellTiter-Glo ATP luminescence, 48 h | Potency, µM (titrated, usually from 46.1 µM), for the others: top-dose activity, negative = less viability, hits mostly cytotoxic | actives 1.6% (n = 360,000) | AID 686970;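 note: NT is the 2HG producing partner of a matched IDH1 knockdown line; 0% = DMSO-treated cells and -100% = media-only wells without cells; nearly all actives have a fitted effect of over 55% in size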
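Read-out is CellTiter-Glo luminescence after 10 minutes at room temperature, following 48 hours' compound treatment of HT-1080-NT cells (750 cells/well, RPMI, 5% FBS, 37 degrees C).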
KB-3-1 cytotox: kills parental KB-3-1 adenocarcinoma cells | KB-3-1 viability, CellTiter-Glo ATP luminescence, 72 h | Potency, µM (highest dose often 46.1 µM), actives largely listed as cytotoxic | actives 1.4% (n = 400,000) | AID 1347075; note: % is set by controls: 0 for no effect and ±100 for the full control effect; nearly all actives have a fitted effect of over 60% in size
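KB-3-1 parental drug-naive adenocarcinoma cells in DMEM/10% FBS, incubated 72 h at 37 C with pin-transferred compounds across a concentration series. Viability by CellTiter-Glo luminescence; concentration-response curves fitted after normalization.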
MCF10A rerep: inducers of DNA re-replication in MCF 10A breast cells. Potency, µM (titrated, usually from 46.1 µM), inactives show top-dose activity, positive = re-replication, actives largely listed as activators. actives 2.9% (n = 350,000). AID 624296. MCF 10A DNA re-replication, Hoechst nuclear intensity, 48 h; note: % of control where 0% means no effect; nearly all actives have a fitted effect of over 50% in size
SW480 rerep: inducers of DNA re-replication in SW480 colon cancer cells. Potency, µM (doses to about 46.1 µM), without a hit: top-dose re-replication activation, most hits filed as activators. actives 1.8% (n = 340,000). SW480 DNA re-replication, Hoechst DNA content imaging, 48 h; note: % of control where 0% means no effect; nearly all actives have a fitted effect of over 55% in size
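250 cells/well; 23 nL cpd via pin tool; 48 hr, 37 C, 5% CO2; Hoechst 40 min; imager read of total nuclear intensity, ex 405/em 500-530 nm.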
KB-V1 MDR tox: kills drug-selected multidrug resistant KB-V1 cells; KB-V1 MDR cells viability, CellTiter-Glo, 72 h; Potency, µM (top dose mostly 46.1 µM), most hits filed as cytotoxic; AID 1347076; actives 3.4% (n = 400,000); note: % is set by controls: 0 for no effect and ±100 for the full control effect; nearly all actives have a fitted effect of over 60% in size
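KB-V1 cells (P-gp-expressing MDR subline of KB-3-1) in phenol-red-free DMEM with 10% FBS were exposed to library compounds over a concentration series for 72 h at 37 degrees C. Viability read by CellTiter-Glo luminescence; concentration-effect curves fitted after normalization.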
HT1080 IDH1KD tx: HT-1080 IDH1 knockdown cell toxicity (counter line). Potency, µM (titrated, usually from 46.1 µM), without a hit: at the highest dose activity, negative = toxicity, most hits filed as cytotoxic. AID 686971. actives 2% (n = 360,000). HT-1080 IDH1 knockdown viability, ATP luminescence, 48 h;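 note: 0% = DMSO wells and -100% = cell-free medium wells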
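Luminescent ATP read-out (CellTiter-Glo, 10 min at room temperature) after 48 h compound exposure at 37 °C gave viability of IDH1-knockdown HT-1080 cells. Activity was normalised to DMSO and cell-free wells, then fitted as concentration-response curves.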
Starred values were filed as active, the others as inactive; i = inactive; u = inconclusive; x = not tested or not shown. Calls come from the whole dose curve; as a rule, active = well fitted curve in the direction sought with a large enough effect; inconclusive = small, poorly fitted or top-dose-only effect, or another doubt; inactive = no such curve, though single readings can be large; an effect the other way counts as inactive or inconclusive. Potency is the fitted concentration of half-maximal effect.

SMILES	HT1080NT lethal	KB-3-1 cytotox	MCF10A rerep	SW480 rerep	KB-V1 MDR tox	HT1080 IDH1KD tx
CN(C)c1ccc(NC(=O)CSC2=Nc3ccccc3C3=NC(CCC(=O)NCc4cccs4)C(=O)N23)cc1 (centres undefined)	x	i	x	x	i	x
CC(/C=N/NC(=O)c1cc(-c2ccc(Cl)cc2)nc2ccccc12)=C\c1ccco1	u	1µM*	0.65µM*	5.2µM*	0.92µM*	0.82µM*
FC(F)(F)c1cccc(NC(=S)NC2CCCC2)c1	-20%	18µM*	u	2%	u	-13%
COc1ccc(C(O)c2nc(-c3ccc4ccccc4c3)cs2)cc1 (centres undefined)	-28%	i	x	x	i	-14%
N/C(=N\OC(=O)c1cc([N+](=O)[O-])ccc1Cl)c1cccnc1	19%	u	18µM*	u	u	21%
CCn1ccnc1CN(C)Cc1cn(-c2ccc(C)cc2)nc1-c1cccc(C)c1	u	i	u	u	i	26µM*
Cc1ccc(C2C(C(=O)c3cc4ccccc4o3)=C(O)C(=O)N2c2cc(C)on2)cc1 (centres undefined)	2%	i	9.2µM*	u	i	-3%
Cn1c(=O)oc2cc(S(=O)(=O)N3CCCC(C(=O)N4CCN(c5ccc(F)cc5)CC4)C3)ccc21 (centres undefined)	x	i	x	x	i	x
Cc1cccc(NC(=O)c2cc([N+](=O)[O-])ccc2N2CCOCC2)c1C	-7%	i	x	x	i	0%
CCc1ccc(C(=O)C[N+]2(C)CCOCC2)cc1	x	i	x	x	i	x
COc1cccc(N2CCN(C(=O)CCCCCNc3nc(=S)[nH]c4ccccc34)CC2)c1	-19%	i	28%	u	10µM*	u
Cc1ccc(-n2nc(C)c3c(C(=O)NCc4ccc(F)cc4)cc(C)nc32)cc1	x	i	x	x	i	x
CCC(=O)OCc1cnc(C)c2oc(=O)c(C(=O)Nc3ccccc3C(F)(F)F)cc12	x	i	x	x	i	x
O=C(NCCSc1c[nH]c2ccccc12)c1ccccc1Cl	x	i	x	x	u	x
CCCn1c(C(C)Nc2nc(-c3ccc(Cl)c([N+](=O)[O-])c3)cs2)nc2ccccc21 (centres undefined)	u	u	u	-10%	u	-25%
CC(C)Cc1ccc(CN2CCCC(NC(=O)c3nn(C)c(=O)c4ccccc34)C2)cc1 (centres undefined)	-8%	i	21µM*	u	i	-1%
O=C(CN1CCN(S(=O)(=O)c2cc(Cl)ccc2Cl)CC1)Nc1cccc(F)c1	x	i	x	x	i	x
COc1ccc(NC(=O)CN(C)S(=O)(=O)c2ccc3nc(C)sc3c2)cc1	x	i	x	x	i	x
COC(=O)c1cn(NC(=O)C2CCC(C)CC2)c(=O)c2ccccc12 (centres undefined)	-16%	i	1%	-3%	i	-7%
CCCc1nc2oc3c(NCCCN(C)C)ncnc3c2c2c1CCCC2	-24%	i	15µM*	u	u	u
Cc1ccc(C)c(N2CCN(C(=O)C(C)n3c(C)c4cnn(-c5ccccc5)c(=O)c4c3C)CC2)c1 (centres undefined)	x	i	x	x	i	x
CN(Cc1ccccc1)c1nc(N)nc(Cl)c1C=O	u	i	28%	4.6µM*	i	18µM*
Cc1nc([N+](=O)[O-])c(Br)n1CC(=O)c1ccc2ccccc2c1	16µM*	i	0.65µM*	u	i	u
N=c1c(C(=O)NCc2ccco2)cc2c(=O)n3ccccc3nc2n1Cc1ccccc1	-14%	u	18µM*	15µM*	u	-14%

Assay outcomes (PubChem BioAssay)
